We go through 10 compounds from PubChem BioAssay (NCI).

The nature of assay [1]: NCI Yeast Anticancer Drug Screen. Data for the rad50 strain (AID 155).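 Also: 0% = growth of vehicle-only cultures of the same strain.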 The note with it: S. cerevisiae rad50 strain growth inhibition, hits give high values. An outline of the steps:
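Growth of the mutant yeast was measured after compound exposure and referenced to vehicle-treated cultures.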

A short description of assay [2]: NCI Yeast Anticancer Drug Screen. Data for the mec2-1 strain (AID 157). The note with it: S. cerevisiae mec2-1 strain, hits give high values. An outline of the steps:
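Using mec2-1 yeast: add compound, measure growth, express inhibition versus vehicle-treated cultures.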

Assay [3] is described as follows: NCI Yeast Anticancer Drug Screen. Data for the sgs1 mgt1 strain (AID 161).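 Also: 0% = growth of cultures given vehicle only.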 The note with it: S. cerevisiae sgs1 mgt1 strain, hits give high values. An outline of the steps: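 Compounds are added to genetically altered yeast, and growth is compared with cultures given vehicle alone to give percent inhibition.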
Assay [4] is described as follows: NCI Yeast Anticancer Drug Screen. Data for the cln2 rad14 strain (AID 165).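 Also: 0% = growth equal to vehicle treated cultures.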 The note with it: S. cerevisiae cln2 rad14 strain, hits give high values. The essentials:
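Yeast strain cln2 rad14, bearing defects in cell cycle control and DNA repair, serves as the test system; values reflect growth inhibition compared with vehicle.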

Assay [5] is described as follows: NCI Yeast Anticancer Drug Screen. Data for the bub3 strain (AID 167). The note with it: S. cerevisiae bub3 mutant strain, hits give high values. An outline of the steps:
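Whole-cell yeast assay. The mutant strain was incubated with compounds, and growth inhibition was determined by comparison with vehicle-treated cells.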

The nature of assay [6]: NCI Yeast Anticancer Drug Screen. Data for the mlh1 rad18 strain (AID 175). The note with it: S. cerevisiae mlh1 rad18 strain growth inhibition, hits give high values. The essentials: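 Steps: expose repair-defective yeast to compound; measure growth; express inhibition against vehicle-treated controls.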
Where [7] appears, read: at 5.0 µM (retest, dose inferred, filed as 0.5).
Where [8] appears, read: at 50.0 µM (retest, dose inferred, filed as 5.0).

The structures appear in SMILES notation. The panel holds about 79,000 compounds, 15% with a hit somewhere; the sample as a whole holds those more often. A number with no mark means an inactive call. Active and inactive are the calls of the source. Rule as the data show it: active = growth inhibition above about 70%; inactive = the rest.

On to `O=[N+]([O-])c1cccc2nc3ccccc3c(NCCNCCO)c12`, for which the growth inhibition was 89% (active) in assay [1] (setting [7]); 98% (active) in assay [1] (setting [8]); 75.3% (active) in assay [1] (at 50.0 µM); 95% (active) in assay [2] (setting [7]); 99% (active) in assay [2] (setting [8]); 51.2% in assay [2] (at 50.0 µM). In addition, the growth inhibition in assay [3] (setting [7]) was 90% (active); in assay [3] (setting [8]), 99% (active); in assay [3] (at 50.0 µM) it was 80.2% (active); in assay [4] (setting [7]), 75% (active); in assay [4] (setting [8]), 98% (active); in assay [4] (at 50.0 µM) it was 76.8% (active). The growth inhibition is 42% in assay [5] (setting [7]); 99% (active) in assay [5] (setting [8]); 10.6% in assay [5] (at 50.0 µM); 89% (active) in assay [6] (setting [7]); 98% (active) in assay [6] (setting [8]); 88% (active) in assay [6] (at 50.0 µM).

Regarding `CCOC(=O)C(NS(=O)(=O)c1ccccc1)(C(F)(F)F)P(=O)(OCC(C)C)OCC(C)C` (stereo not given), the growth inhibition in assay [1] (setting [7]) was 4%; in assay [1] (setting [8]) it was -2%; in assay [1] (at 50.0 µM), 98.5% (active); in assay [2] (setting [7]) it was 8%; in assay [2] (setting [8]), -2%; in assay [2] (at 50.0 µM), 96.1% (active). The growth inhibition in assay [3] (setting [7]) was -7%; in assay [3] (setting [8]), -3%; in assay [3] (at 50.0 µM) it was 96.2% (active); in assay [4] (setting [7]), 2%; in assay [4] (setting [8]), 13%; in assay [4] (at 50.0 µM) it was 97.3% (active). Further, the growth inhibition was 4% in assay [5] (setting [7]); 0% in assay [5] (setting [8]); 96.2% (active) in assay [5] (at 50.0 µM); 0% in assay [6] (setting [7]); 17% in assay [6] (setting [8]); 98% (active) in assay [6] (at 50.0 µM).

In the case of `[Pt].c1ccc(P(CCP(CCP(c2ccccc2)c2ccccc2)CCP(c2ccccc2)c2ccccc2)c2ccccc2)cc1`, the growth inhibition in assay [1] (setting [7]) was 6%; in assay [1] (setting [8]) it was 83% (active); in assay [1] (at 50.0 µM), 71.2% (active); in assay [2] (setting [7]), 36%; in assay [2] (setting [8]) it was 91% (active); in assay [2] (at 50.0 µM) it was 84.2% (active). Besides, the growth inhibition in assay [3] (setting [7]) was 19%; in assay [3] (setting [8]), 89% (active); in assay [3] (at 50.0 µM), 80% (active); in assay [4] (setting [7]) it was 6%; in assay [4] (setting [8]), 91% (active); in assay [4] (at 50.0 µM) it was 78% (active). Further, the growth inhibition in assay [5] (setting [7]) was 0%; in assay [5] (setting [8]) it was 92% (active); in assay [5] (at 50.0 µM), 80.2% (active); in assay [6] (setting [7]) it was 17%; in assay [6] (setting [8]) it was 89% (active); in assay [6] (at 50.0 µM), 79% (active).

With `COc1ccc(C2NCc3c(sc4c3CCCC4)-n3cccc32)cc1` (stereo not given), the growth inhibition in assay [1] (setting [7]) is -4%; in assay [1] (setting [8]), 43%; in assay [1] (at 50.0 µM), 57.1%; in assay [2] (setting [7]), -2%; in assay [2] (setting [8]), 31%; in assay [2] (at 50.0 µM), 11.8%. Besides, the growth inhibition was -13% in assay [3] (setting [7]); 84% (active) in assay [3] (setting [8]); 93.2% (active) in assay [3] (at 50.0 µM); -5% in assay [4] (setting [7]); 53% in assay [4] (setting [8]); 57.9% in assay [4] (at 50.0 µM). Further, the growth inhibition in assay [5] (setting [7]) was 0%; in assay [5] (setting [8]), 54%; in assay [5] (at 50.0 µM), 18.7%; in assay [6] (setting [7]), -7%; in assay [6] (setting [8]), 87% (active); in assay [6] (at 50.0 µM), 77% (active).

As for `CN1C(/C=C/c2ccc(O)c3ncccc23)CCC2CCCC(O)C21` (stereo not given), the growth inhibition is 1% in assay [1] (setting [7]); 94% (active) in assay [1] (setting [8]); 95% (active) in assay [1] (at 50.0 µM); 26% in assay [2] (setting [7]); 95% (active) in assay [2] (setting [8]); 89.6% (active) in assay [2] (at 50.0 µM). Moreover, the growth inhibition was 9% in assay [3] (setting [7]); 94% (active) in assay [3] (setting [8]); 92.2% (active) in assay [3] (at 50.0 µM); -12% in assay [4] (setting [7]); 91% (active) in assay [4] (setting [8]); 85.2% (active) in assay [4] (at 50.0 µM). Further, the growth inhibition in assay [5] (setting [7]) was 8%; in assay [5] (setting [8]), 96% (active); in assay [5] (at 50.0 µM), 92.8% (active); in assay [6] (setting [7]) it was 14%; in assay [6] (setting [8]), 96% (active); in assay [6] (at 50.0 µM) it was 95.4% (active).

For `C[C@@H]1CN(CC2COc3ccccc3O2)[C@@H](C)CN1CC1COc2ccccc2O1` (stereo not given in full), the growth inhibition in assay [1] (setting [7]) is 63%; in assay [1] (setting [8]) it was 80% (active); in assay [1] (at 50.0 µM), 86.8% (active); in assay [2] (setting [7]), 74% (active); in assay [2] (setting [8]), 86% (active); in assay [2] (at 50.0 µM) it was 84.3% (active). Also, the growth inhibition is 84% (active) in assay [3] (setting [7]); 98% (active) in assay [3] (setting [8]); 97.4% (active) in assay [3] (at 50.0 µM); 52% in assay [4] (setting [7]); 65% in assay [4] (setting [8]); 92.8% (active) in assay [4] (at 50.0 µM). In addition, the growth inhibition in assay [5] (setting [7]) was 52%; in assay [5] (setting [8]), 77% (active); in assay [5] (at 50.0 µM), 84.7% (active); in assay [6] (setting [7]) it was 82% (active); in assay [6] (setting [8]) it was 94% (active); in assay [6] (at 50.0 µM) it was 94.5% (active).

Take `c1nc2nc(N3CCOCC3)nc(N3CCCCC3)c2[nH]1`: the growth inhibition in assay [1] (setting [7]) was -22%; in assay [1] (setting [8]), -14%; in assay [1] (at 50.0 µM), -1.35%; in assay [2] (setting [7]) it was -18%; in assay [2] (setting [8]), -18%; in assay [2] (at 50.0 µM), 3.25%. In addition, the growth inhibition is 2% in assay [3] (setting [7]); 2% in assay [3] (setting [8]); 2.45% in assay [3] (at 50.0 µM); -2% in assay [4] (setting [7]); 0% in assay [4] (setting [8]); 6.7% in assay [4] (at 50.0 µM). Moreover, the growth inhibition in assay [5] (setting [7]) is -1%; in assay [5] (setting [8]), -9%; in assay [5] (at 50.0 µM), -43.2%; in assay [6] (setting [7]), -19%; in assay [6] (setting [8]) it was 10%; in assay [6] (at 50.0 µM), -0.15%.

In the case of `CC(C)/C=C1\CCC(CN2CCOCC2)C1=O` (stereo not given), the growth inhibition is 24% in assay [1] (setting [7]); 36% in assay [1] (setting [8]); 72.1% (active) in assay [1] (at 50.0 µM); 18% in assay [2] (setting [7]); 26% in assay [2] (setting [8]); 28.4% in assay [2] (at 50.0 µM). Also, the growth inhibition in assay [3] (setting [7]) is 22%; in assay [3] (setting [8]), 44%; in assay [3] (at 50.0 µM) it was 48.7%; in assay [4] (setting [7]), 23%; in assay [4] (setting [8]), 20%; in assay [4] (at 50.0 µM), 30.9%. The growth inhibition was 17% in assay [5] (setting [7]); 62% in assay [5] (setting [8]); 30.6% in assay [5] (at 50.0 µM); -5% in assay [6] (setting [7]); 71% (active) in assay [6] (setting [8]); 67.2% in assay [6] (at 50.0 µM).

As for `COc1cc(C)cc2c(-c3c(O)cc(O)c4c3C[C@H](C)N[C@H]4C)cc(-c3cc(-c4c(O)cc(O)c5c4C[C@H](C)N[C@H]5C)c4cc(C)cc(OC)c4c3O)c(O)c12`, the growth inhibition in assay [1] (setting [7]) is -6%; in assay [1] (setting [8]), 27%; in assay [1] (at 50.0 µM) it was -28.4%; in assay [2] (setting [7]), -10%; in assay [2] (setting [8]) it was -12%; in assay [2] (at 50.0 µM) it was -27.8%. The growth inhibition was -14% in assay [3] (setting [7]); -7% in assay [3] (setting [8]); 18.7% in assay [3] (at 50.0 µM); 0% in assay [4] (setting [7]); 1% in assay [4] (setting [8]); 87% (active) in assay [4] (at 50.0 µM). The growth inhibition in assay [5] (setting [7]) is 0%; in assay [5] (setting [8]) it was -23%; in assay [5] (at 50.0 µM), -48.5%; in assay [6] (setting [7]), -18%; in assay [6] (setting [8]), 27%; in assay [6] (at 50.0 µM), 2.7%.

With `CCC(CC)C(=O)O.[Ag]`, the growth inhibition is 99% (active) in assay [1] (setting [7]); 99% (active) in assay [1] (setting [8]); 99.2% (active) in assay [1] (at 50.0 µM); 99% (active) in assay [2] (setting [7]); 99% (active) in assay [2] (setting [8]); 99.6% (active) in assay [2] (at 50.0 µM). The growth inhibition is 99% (active) in assay [3] (setting [7]); 99% (active) in assay [3] (setting [8]); 99.6% (active) in assay [3] (at 50.0 µM); 99% (active) in assay [4] (setting [7]); 99% (active) in assay [4] (setting [8]); 99.2% (active) in assay [4] (at 50.0 µM). Further, the growth inhibition in assay [5] (setting [7]) was 100% (active); in assay [5] (setting [8]), 99% (active); in assay [5] (at 50.0 µM) it was 99.1% (active); in assay [6] (setting [7]), 99% (active); in assay [6] (setting [8]) it was 99% (active); in assay [6] (at 50.0 µM), 99.2% (active).
